# Results as given in publication PMC4336329 (PLoS ONE, 2015).
# Hit rate of the full screen: of about 310,000 compounds, about 14,000 (4.5%) showed an effect of 50% or more. Effects have a minus sign here. What follows is part of a selection rich in strong results, with near analogues and random picks from the rest.
# Molecular target: human ether-à-go-go-related gene (hERG) potassium channel (human, UniProt Q12809)
# Assay: primary screen, population patch clamp on CHO cells stably expressing hERG; higher = less effect of the substance
# 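Also: peak tail current of the secondary pulse compared with the same well before compound.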
# Sequence of human ether-à-go-go-related gene (hERG) potassium channel (Q12809 whole entry, looked up): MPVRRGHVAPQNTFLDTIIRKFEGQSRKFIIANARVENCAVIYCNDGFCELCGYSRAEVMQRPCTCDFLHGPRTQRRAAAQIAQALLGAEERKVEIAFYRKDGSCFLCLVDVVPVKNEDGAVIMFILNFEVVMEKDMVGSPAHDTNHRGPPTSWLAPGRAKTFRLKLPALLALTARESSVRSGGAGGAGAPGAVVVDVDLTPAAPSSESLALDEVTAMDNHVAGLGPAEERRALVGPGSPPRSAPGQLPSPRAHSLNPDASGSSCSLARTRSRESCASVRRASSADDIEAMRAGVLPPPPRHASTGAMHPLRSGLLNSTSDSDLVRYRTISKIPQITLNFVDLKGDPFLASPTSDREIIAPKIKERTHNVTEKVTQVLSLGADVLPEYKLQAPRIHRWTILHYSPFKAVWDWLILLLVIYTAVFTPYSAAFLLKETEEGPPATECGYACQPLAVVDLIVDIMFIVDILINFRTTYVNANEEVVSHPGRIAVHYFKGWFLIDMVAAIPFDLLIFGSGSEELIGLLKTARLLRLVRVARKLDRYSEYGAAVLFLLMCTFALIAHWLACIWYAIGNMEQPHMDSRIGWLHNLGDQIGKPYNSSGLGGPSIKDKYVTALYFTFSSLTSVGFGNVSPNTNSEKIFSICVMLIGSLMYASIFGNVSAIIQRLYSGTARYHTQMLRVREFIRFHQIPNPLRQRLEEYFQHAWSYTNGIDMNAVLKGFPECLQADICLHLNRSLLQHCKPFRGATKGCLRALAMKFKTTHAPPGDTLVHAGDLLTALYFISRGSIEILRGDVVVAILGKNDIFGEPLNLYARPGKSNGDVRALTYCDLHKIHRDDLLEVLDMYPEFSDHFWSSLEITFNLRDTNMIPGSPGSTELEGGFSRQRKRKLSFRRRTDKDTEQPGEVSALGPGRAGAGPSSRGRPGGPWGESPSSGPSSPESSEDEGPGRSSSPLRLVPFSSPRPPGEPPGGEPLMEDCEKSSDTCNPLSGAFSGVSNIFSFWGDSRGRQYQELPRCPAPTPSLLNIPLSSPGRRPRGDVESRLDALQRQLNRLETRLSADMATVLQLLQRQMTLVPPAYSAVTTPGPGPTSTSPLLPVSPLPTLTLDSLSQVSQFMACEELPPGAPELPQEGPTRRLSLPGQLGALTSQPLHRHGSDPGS
row,SMILES,"hERG current change (%, negative = inhibition) at 10uM [%]"
1,Cc1cnc(C(=O)Oc2ccc(-c3ccccc3)cc2)cn1,16.8
2,CN(C)S(=O)(=O)c1cc(C(=O)OCCn2cnc3c2c(=O)n(C)c(=O)n3C)ccc1Cl,-39.7
3,O=C(CCc1ccccc1)Nc1nccs1,14.9
4,COc1ccc(NC(=O)c2c(NC(=O)CCC(=O)O)sc(-c3ccccc3)c2C)cc1,5.27
5,COc1ccc(/C=C/c2nc(-c3ccccc3O)n(-c3ccccc3)n2)cc1,-2.17
6,Cc1ccc(OCC(=O)N(C)CC(=O)Nc2ccccc2Cl)c([N+](=O)[O-])n1,-16.7
7,O=C(NCC(=O)N1CCN(c2ccccc2O)CC1)c1ccc(Br)o1,-4.93
8,COc1ccc(C(CCN2CCOCC2)c2c(OC)cc(OC)c3c(C)cc(=O)oc23)cc1 (centres unmarked),-69.2
9,CCOc1cccc(OCCOCCN(C)Cc2ccccc2)c1,-49.3
10,O=c1cc(N2CCN(Cc3ccccc3)CC2)[nH]c(=O)n1-c1ccc(Br)cc1,-10.7
11,CC(C)Cn1c(=O)c2c(nc3n2CC(C)CN3Cc2ccccc2)n(C)c1=O (centres unmarked),-83.3
12,COc1ccc(C(=O)NC2CCC(O)CC2)cc1S(=O)(=O)NCc1ccc(Cl)cc1 (centres unmarked),-6.07
13,CN(C)Cc1nc2c([nH]1)c(=O)n(C)c(=O)n2C,-0.353
14,NS(=O)(=O)c1ccc(NC(=O)c2ccc3c(c2)OCO3)cc1,11.3
15,Cc1ccc(S(=O)(=O)c2cc3c(=O)n4ccccc4nc3n(C)c2=N)cc1C,-2.47
16,CC1CCCCN1CCCNC(=O)c1nn(C)c2c1CS(=O)(=O)c1ccccc1-2 (centres unmarked),-8.49
17,COc1cccc(-c2ccc(NC(=O)C3CCCN(CCCn4cccn4)C3)cc2)c1 (centres unmarked),-64.1
18,CN(CCc1ccccc1)c1ccc([N+](=O)[O-])cn1,2.08
19,Cc1ccc(C)c(NC(=O)COc2cccc3c2CCN(Cc2ccccc2)C3=O)c1,-10.1
20,COc1ccc(C(CC(=O)N2CCOCC2)c2c(OC)cc(OC)c3ccc(=O)oc23)cc1 (centres unmarked),-3.96
21,N#C/C(=C\c1cccnc1)C(=O)Nc1ccccc1,4.04

row,SMILES,"hERG current change (%, negative = inhibition) at 10uM [%]"
1,CS(=O)(=O)Nc1ccc(C2=NN(C(=O)c3cccc(F)c3)C(c3cccs3)C2)cc1 (centres unmarked),-53.8
2,Cc1ccc(CN2CCN(/N=C/c3ccccc3)CC2)cc1,-12.7
3,Cc1ccc(C)c(Cn2c(=O)c3c(nc4n3CCN4Cc3ccco3)n(C)c2=O)c1,-3.76
4,CCCn1c(=O)c2c(nc(Br)n2CCC)n(C)c1=O,-1.31
5,Cc1cc(=O)oc2cc(OCC(=O)OCC(=O)Nc3ccccc3C(C)C)ccc12,3.47
6,CN(CC(=O)Nc1cccc(F)c1)C(=O)/C=C/c1cn(Cc2ccccc2)nc1-c1cccnc1,-48.8
7,Cc1cccc(CSc2nnc([C@@H]3CCCN3C(=O)OC(C)(C)C)o2)c1,4.85
8,CC(=O)Nc1ccc(NC(=O)C(C)N(C)CC(=O)Nc2ccccc2Br)cc1 (centres unmarked),8.29
9,COc1ccc(CCN2CCCC(CN(C)Cc3cccc(OC)c3)C2)cc1 (centres unmarked),-60.6
10,O=C(Nc1ccccc1N1CCCC1)c1ccco1,6.36
11,Oc1ccccc1CN1CCCC(N2CCN(c3cccc(C(F)(F)F)c3)CC2)C1 (centres unmarked),-61.9
12,COc1ccc(CCN2CC(C(=O)N(C)Cc3cccnc3)CC2=O)cc1OC (centres unmarked),8.53
13,O=C(NC(Cc1c[nH]c2ccccc12)C(=O)O)/C(=C\c1ccccc1)NC(=O)c1ccccc1 (centres unmarked),9.54
14,CC(=O)Nc1ccc(C(=O)N/N=C/c2ccccc2OCc2ccccc2)cc1,29.2
15,Fc1ccccc1CN1CCN(c2ccc(Cl)cc2)CC1,1.71
16,COc1cc(C#N)ccc1OCC(=O)NCCC1=CCCCC1,-13.2
17,COc1ccc(NS(=O)(=O)c2ccc(N3CCOCC3)c(NC(=O)c3ccccc3Br)c2)cc1,-11.2
18,COc1ccc(CNC(=O)c2cccnc2Sc2ccc(C)c(C)c2)cc1,3.63
19,COc1ccccc1-n1cnc2cc(C(=O)NC3CCCC3)ccc21,-65.5
20,O=C(NCc1ccncc1)c1cccc(S(=O)(=O)Nc2ccc(SC(F)F)cc2)c1,-3.21
21,O=C(NCc1ccccn1)c1cc(-c2ccncc2)nc2ccccc12,-25.6

row,SMILES,"hERG current change (%, negative = inhibition) at 10uM [%]"
1,O=C(NC1CCN(Cc2ccccc2)CC1)c1ccc(Oc2cc(Cl)cc(Cl)c2)o1,-6.95
2,Fc1ccc(-c2cc(C(F)(F)F)nc(NCc3cccs3)n2)cc1,14.4
3,COc1ccc(CCNC(=O)c2nonc2N)cc1,-15.8
4,CC(C)(C)c1ccc(OCC(=O)Nc2cccc(S(=O)(=O)NC3=NCCCCC3)c2)cc1,-18.9
5,C#CCSc1cc(C(F)(F)F)nc(-c2ccccn2)n1,-62.9
6,COc1ccc(OCCOC(=O)c2nc3nccc(C)n3n2)cc1,-3.15
7,COc1ccc2cc(-c3[nH]ncc3CN3CCCC3c3nonc3C)ccc2c1 (centres unmarked),0.998
8,CCc1ccccc1OCC(=O)N(CC)CC(=O)NCc1ccc(F)cc1,8
9,Nc1c(N2CCN(c3ccccc3)CC2)c2ccccc2oc1=O,-50.1
10,Cl.OCCNc1nc(-c2ccccc2)nc2ccccc12,2.57
11,COC(=O)c1cc(=O)nc2scc(C)n12,-23.1
12,CCCCc1cc(O)c(CCCC)c(O)c1,-34.1
13,O=C(NC1CCCN(Cc2ccc(Cl)cc2)C1)c1ccnc(Cl)c1 (centres unmarked),-38.6
14,CC(C(=O)N=c1sc2ccccc2n1C)N1C(=O)C2CC=CCC2C1=O (centres unmarked),-40.2
15,Cc1ccc(OS(=O)Nc2cccc3nccnc23)cc1 (centres unmarked),-18.6
16,COc1ccc2ccccc2c1CNC(C)CCc1ccccc1.O=C(O)C(=O)O (centres unmarked),-77.8
17,Cc1ccc(OCC(=O)N2CCN(C(=O)Cc3ccccc3)CC2)cc1,-38.4
18,Cc1c(CN2CCCC(C(=O)c3cccc(OC(C)C)c3)C2)c(=O)n(-c2ccccc2)n1C (centres unmarked),-57.2
19,Cc1ccc(C)c(Nc2ccc(C(=O)NCCc3ccccc3)cn2)c1,-20.9
20,CCOC(=O)c1ccc[n+](CC(=O)Nc2ccccc2OC(F)F)c1.[Cl-],4.85
21,COc1ccc(OC)c(NC(=O)C2C3CC4OC(=O)C2C4C3)c1 (centres unmarked),11.2

row,SMILES,"hERG current change (%, negative = inhibition) at 10uM [%]"
1,COCCn1nnnc1C(C(C)C)N1CCN(C(=O)c2ccco2)CC1.Cl (centres unmarked),-1.29
2,CCCC(=O)Nc1ccc(C(=O)O)cc1NC(=O)CCC,8.09
3,CN1/C(=C\C=Nc2ccccc2)C(C)(C)c2ccccc21,-72.1
4,C/C(=N\N1CCN(Cc2ccc(Cl)cc2)CC1)c1ccc(F)cc1,-51.6
5,FC(F)(F)c1cccc(N2CCN(c3nnnn3-c3ccccc3)CC2)c1,-25.3
6,CCCCNC(=O)CCCCCNS(=O)(=O)c1ccc(OC)cc1,13.8
7,CCOC(=O)CSc1nc2c(c(=O)[nH]c(=O)n2C)n1CCc1ccccc1,-1.16
8,O=C(c1ccco1)N1CCN(Cc2csc(-c3ccccc3Cl)n2)CC1,-64.9
9,CCOC(=O)c1[nH]c2ccc(OC)cc2c1NC(=O)CCN1CCSCC1,-5.8
10,CCN1CCN(c2ccc(S(=O)(=O)N3CCCCC3)cc2NC(=O)c2cccc(C)c2[N+](=O)[O-])CC1,-28.8
11,Cc1c(OCC(=O)NCCCn2ccnc2)ccc2c3c(c(=O)oc12)CCC3,-26.7
12,CC(=O)N1CCN(Cc2nc(C(c3ccccc3)c3ccccc3)no2)CC1,10.8
13,CSc1ccc(-c2nc(CN(C)C3CCOC3)c(C)o2)cc1 (centres unmarked),-31.4
14,COc1ccc2sc(N(CCCN(C)C)C(=O)c3ccc(S(=O)(=O)N4CCc5ccccc5C4)cc3)nc2c1.Cl,-6.59
15,CC1CCc2cc(F)ccc2N1C(=O)c1ccncc1 (centres unmarked),7.7
16,CCn1c(SCC(=O)Nc2ccccc2)nc2nc3c(cc2c1=O)COC(C)(C)C3,-61.8
17,Cc1nc(NCCc2ccc(O)cc2)c2nnn(Cc3ccccc3)c2n1,0.0141
18,Cc1ccc(NC(=O)C(=O)NNC(=O)c2ccccc2C)cc1Cl,-5.32
19,O=C(N/C(=C/c1ccc(Cl)cc1)C(=O)N1CCCC1)c1ccccc1,-8.81
20,CCOC(=O)C1(Cc2ccccc2C)CCCN(C(=O)CCc2c(C)noc2C)C1 (centres unmarked),-29.3
